Experimental findings from PubChem BioAssay are described below.

Inconclusive results are not listed. Calls of active or inactive are those of the source. Unless noted, no stated cut-off is given here; in the data, active means response above about 15%; inactive means the rest.

Test [1] in a line: rapamycin-like changes in RPL19A-GFP expression – cell-based, S. cerevisiae, multiplex flow cytometry, primary screen (AID 1862; in the data active means percent of DMSO control GFP below about 86%;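 further: lower values mimic rapamycin by blocking the RPL19A rise seen in DMSO cells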). Particulars: S. cerevisiae RPL19A-GFP strain, flow cytometry fluorescence, 3 h; at 10 µM; stronger effect = lower value. Background: In flow cytometry, cells or beads pass a laser one at a time.
The nature of test [2]: TOR pathway GLN3 branch reporter MEP2-GFP changes – S. cerevisiae, multiplex flow cytometry, primary screen (AID 1867;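 active means GFP response, as percent of the DMSO control, above the screen-wide mean plus 3 SD, about 139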;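 further: median GFP channel fluorescence of barcode-gated MEP2-GFP cells measured by flow cytometry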). Particulars: S. cerevisiae MEP2-GFP strain, 3 h, at 10 µM, stronger effect = higher value, 100% means same as DMSO wells.
Test [3] can be described thus: TOR pathway RTG branch CIT2 reporter changes – S. cerevisiae, GFP fusion, multiplex flow cytometry, primary screen (AID 1870;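 active means percent response above a set limit, the screen-wide mean plus 3 SD, cut at about 130% in these data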;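 further: barcoded CIT2-GFP strain pooled with four other GFP strains with rapamycin as positive control; median GFP fluorescence per well over plate mean of DMSO wells so 100% = DMSO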). Particulars: S. cerevisiae CIT2-GFP expression, 3 h, at 10 µM, stronger effect = higher value.
Test [4] can be described thus: TOR pathway LAP4-GFP level changes – S. cerevisiae, multiplex flow cytometry, primary screen (AID 1873;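 active means GFP signal, as percent of the solvent control, above the screen mean plus 3 SD, about 149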). To be noted: S. cerevisiae LAP4-GFP expression, 3 h, at 10 µM, stronger effect = higher value.
Test [5] in a line: yeast AGP1-GFP level changes, GLN3 branch – cell-based, multiplex flow cytometry, S. cerevisiae, primary screen (AID 1887;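 active means GFP signal above the screen-wide mean plus 3 SD, that is over about 124.5% of the solvent control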;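 further: AGP1-GFP fusion strain of S. cerevisiae within a five-strain barcoded multiplex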). To be noted: 3 h, at 10 µM, stronger effect = higher value.
The nature of test [6]: reduced mouse 2C T cell binding to pMHC/ICAM-1 vesicles – MLPCN validation set, flow cytometry, LFA-1/ICAM-1 modulator project, pilot screen (AID 2523;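 active means response below a set limit, under 55% cells CD8-positive and vesicle-bound, and CD8 cells' 90th-percentile brightness under 279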;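 on vesicle binding response: mean PE anti-B7-1 fluorescence of CD8+ cells relative to row control; 100% = QL9-loaded vesicles with DMSO vehicle in the same plate row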). Particulars: 2C mouse CD8+ T cells, at 7 µM, stronger effect = lower value; double positive events: measured here: CD8+/vesicle+ event percentage.
The target of test [7] is Integrin beta-1 (Homo sapiens) + Integrin alpha-4 (Homo sapiens) (UniProt P13612+P05556). As to the kind of experiment: alpha4beta1 integrin LIBS antibody binding reduction – U937 cells, HUTS-21 mAb, flow cytometry, validation set, VLA-4 allosteric modulator project, pilot screen (AID 2674;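 active means inhibition above 50%, about 3 SD of the validation set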;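 further: antibody binding induced by the VLA-4 ligand LDV present at three times its Kd; 0% = LDV ligand with antibody and no compound and 100% = antibody without LDV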). To be noted: HUTS-21 LIBS mAb binding, at 6.7 µM, stronger effect = higher value, binding induced by LDV ligand.

The nature of test [8]: calorie-restriction mimetic ROS inhibitors, yeast – validation compound set, pilot screen (AID 2706;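 active means superoxide response below 65% of plate, a cut near 3 SD across the whole screen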;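 further: yeast exposed to compound for one week at 30 degrees C before staining; 100% = mean of all compound wells on the same plate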). Particulars: S. cerevisiae aging, superoxide DHE fluorescence; at 10 µM; stronger effect = lower value.
The target in test [9] is Beta-adrenergic receptor kinase 1 (Homo sapiens) (UniProt P25098). Nature of the test: GRK2 binders displacing RNA aptamer, biochemical, validation, human GRK2, bead flow cytometry (AID 488806;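 active means aptamer binding inhibition above 30%, about 3 SD of noise from non-fluorescent compounds; inactive means inhibition at or below 30%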). To be noted: bead-bound GRK2, FAM-aptamer displacement, at 10 µM, stronger effect = higher value.
The target of test [10] is Beta-2 adrenergic receptor (Homo sapiens) (UniProt P07550). As to the kind of experiment: agonist-induced loss of surface beta2AR – cell-based, FAP fluorogen, flow cytometry, validation set, pilot screen (AID 504459;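 active means percent response above 42, roughly 3 SD of non-fluorescent test compounds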;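 further: agonist-driven loss of surface beta2AR via internalization measured by FAP dye flow cytometry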). To be noted: Am2.2-beta2AR cells, at 10 µM, stronger effect = higher value.
In test [11] the target is AP-2 complex subunit beta (Homo sapiens) (UniProt P63010). As to the kind of experiment: beta-arrestin/AP2 interaction blockers – biochemical, validation set, GST-AP2 beads, flow cytometry, pilot screen (AID 504541;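 active means inhibition above 54%, about 3 SD of non-fluorescent compounds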;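 further: AP2 carries R879A mutation and is captured from E. coli lysate; bead-bound FITC arrestin peptide fluorescence measuring arrestin peptide binding to AP2; 0% = DMSO wells and 100% = excess unlabeled arrestin peptide control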). To be noted: FITC arrestin peptide, at 10 µM, stronger effect = higher value, AP2 beta2 appendage fragment, R879A mutant.
The nature of test [12]: cytosolic pH regulators acting via V-ATPase – S. cerevisiae, pHLuorin, HTS validation (AID 504600).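 Further: plate controls were DMSO for no effect and reference compound for full effect.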 To be noted: V-ATPase proton transport, at 10 µM, stronger effect = higher value.
Test [13] relates to anti-desmoglein-3 scFv antibody binding to human DSG3. As to the kind of experiment: blockers of pathogenic pemphigus antibody–desmoglein-3 binding – biochemical, validation compound set, bead-based, flow cytometry, pilot screen (AID 588368;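 active means binding below the plate cutoff, the plate median minus 3 SD, with a reading above zero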;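 further: signal is the median channel fluorescence of bead-bound GFP antibody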). Particulars: Protein G beads, DSG3-Fc, scFv-GFP binding, at 10 µM, stronger effect = lower value.
Test [14] can be described thus: Nile Red efflux blockade in pump-expressing yeast – validation compound set, multiplex, phenotypic, pilot screen (AID 588506;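 active means efflux inhibition above 0.42, the validation set average plus 4 SD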;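 further: Nile Red retained in cells so higher fluorescence means more efflux inhibition; 0 = negative control wells and 1 = enniatin B 25 µM full block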). Particulars: S. cerevisiae pump-expressing triplex, Nile Red efflux flow cytometry; at 10 µM; stronger effect = higher value; the pumps come from Candida albicans.
The target in test [15] is ATP-binding cassette sub-family B member 6 (Homo sapiens) (UniProt Q9NP58). As to the kind of experiment: blockers of ABCB6-driven porphyrin uptake – K562-ABCB6 cells, flow cytometry, validation set, pilot screen (AID 588550;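 active means inhibition above the screen-wide mean plus 3 SD, about 51%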;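 further: 0% = DMSO wells and 100% = benzethonium chloride 70 µM positive control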). Particulars: K562-ABCB6 porphyrin accumulation, 1 h, at 10 µM, stronger effect = higher value.
Test [16] can be described thus: AML differentiation inducers, ER-HoxA9 marrow cells – cell-based, GFP/MAC1 double positive, flow cytometry, validation set, primary screen (AID 588685;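 active means differentiation response of at least 50%, scaled between solvent and reference control, from cells with both markers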;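 further: compound exposure lasts four days before antibody staining and flow analysis; 0% = DMSO wells and 100% = 5 µM fulvestrant positive control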). To be noted: stronger effect = higher value, normalized: vehicle 0, fulvestrant 100.

Beta-2 adrenergic receptor (Homo sapiens), sequence (P07550 whole entry, looked up): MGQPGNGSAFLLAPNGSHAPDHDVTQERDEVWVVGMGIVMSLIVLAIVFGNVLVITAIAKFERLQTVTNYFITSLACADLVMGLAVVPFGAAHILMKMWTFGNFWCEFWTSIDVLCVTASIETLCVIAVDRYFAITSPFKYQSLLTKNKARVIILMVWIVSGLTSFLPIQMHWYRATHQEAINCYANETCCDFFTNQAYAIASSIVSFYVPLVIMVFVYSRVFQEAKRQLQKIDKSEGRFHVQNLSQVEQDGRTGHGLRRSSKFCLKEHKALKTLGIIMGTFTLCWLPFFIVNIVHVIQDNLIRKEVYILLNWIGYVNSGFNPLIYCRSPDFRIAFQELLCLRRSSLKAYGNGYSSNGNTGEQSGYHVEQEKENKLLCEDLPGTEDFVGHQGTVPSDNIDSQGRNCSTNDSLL
ATP-binding cassette sub-family B member 6 (Homo sapiens), sequence (Q9NP58 whole entry, looked up): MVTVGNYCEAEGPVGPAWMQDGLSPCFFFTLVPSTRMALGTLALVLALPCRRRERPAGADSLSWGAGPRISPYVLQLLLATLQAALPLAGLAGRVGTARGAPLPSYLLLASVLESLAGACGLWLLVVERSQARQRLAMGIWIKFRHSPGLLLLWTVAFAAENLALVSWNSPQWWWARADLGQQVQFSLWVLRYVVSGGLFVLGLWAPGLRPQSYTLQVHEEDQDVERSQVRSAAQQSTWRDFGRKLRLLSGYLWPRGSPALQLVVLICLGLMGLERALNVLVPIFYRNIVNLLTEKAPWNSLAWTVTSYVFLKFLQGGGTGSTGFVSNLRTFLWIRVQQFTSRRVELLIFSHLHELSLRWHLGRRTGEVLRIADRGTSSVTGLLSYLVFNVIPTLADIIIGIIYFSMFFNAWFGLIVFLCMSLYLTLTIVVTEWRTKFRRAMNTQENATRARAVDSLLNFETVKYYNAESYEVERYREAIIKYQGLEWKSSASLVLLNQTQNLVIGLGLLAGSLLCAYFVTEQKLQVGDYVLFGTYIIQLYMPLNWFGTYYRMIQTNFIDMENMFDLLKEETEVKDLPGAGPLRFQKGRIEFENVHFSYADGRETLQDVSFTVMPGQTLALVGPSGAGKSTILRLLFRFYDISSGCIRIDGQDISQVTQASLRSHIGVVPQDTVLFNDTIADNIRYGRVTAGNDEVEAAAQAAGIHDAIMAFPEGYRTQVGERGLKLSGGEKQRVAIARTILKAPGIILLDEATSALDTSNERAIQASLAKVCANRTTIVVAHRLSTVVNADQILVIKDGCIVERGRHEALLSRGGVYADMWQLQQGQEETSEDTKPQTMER
Integrin beta-1 (Homo sapiens) + Integrin alpha-4 (Homo sapiens), sequence (P05556 whole entry, looked up): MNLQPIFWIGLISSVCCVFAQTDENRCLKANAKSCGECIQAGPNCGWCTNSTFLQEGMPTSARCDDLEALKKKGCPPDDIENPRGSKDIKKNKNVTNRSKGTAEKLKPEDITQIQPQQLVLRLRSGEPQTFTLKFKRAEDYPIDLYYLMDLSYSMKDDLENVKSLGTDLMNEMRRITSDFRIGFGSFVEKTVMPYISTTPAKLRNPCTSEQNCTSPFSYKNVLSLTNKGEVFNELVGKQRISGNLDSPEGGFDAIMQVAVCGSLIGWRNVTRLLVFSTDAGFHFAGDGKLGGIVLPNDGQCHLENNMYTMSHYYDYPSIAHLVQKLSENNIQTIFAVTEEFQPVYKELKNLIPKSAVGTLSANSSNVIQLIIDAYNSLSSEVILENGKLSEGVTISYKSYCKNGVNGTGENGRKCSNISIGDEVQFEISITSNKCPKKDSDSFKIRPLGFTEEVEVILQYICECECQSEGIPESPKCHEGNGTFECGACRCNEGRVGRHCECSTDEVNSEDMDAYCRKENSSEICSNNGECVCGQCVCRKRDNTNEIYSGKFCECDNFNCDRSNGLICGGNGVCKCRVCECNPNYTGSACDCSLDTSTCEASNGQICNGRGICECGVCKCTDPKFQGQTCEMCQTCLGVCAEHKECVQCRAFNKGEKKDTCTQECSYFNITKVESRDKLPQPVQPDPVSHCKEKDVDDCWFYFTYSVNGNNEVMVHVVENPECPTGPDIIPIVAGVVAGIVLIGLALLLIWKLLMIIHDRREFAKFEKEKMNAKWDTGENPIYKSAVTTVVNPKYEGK
Integrin beta-1 (Homo sapiens) + Integrin alpha-4 (Homo sapiens), sequence (P13612 whole entry, looked up): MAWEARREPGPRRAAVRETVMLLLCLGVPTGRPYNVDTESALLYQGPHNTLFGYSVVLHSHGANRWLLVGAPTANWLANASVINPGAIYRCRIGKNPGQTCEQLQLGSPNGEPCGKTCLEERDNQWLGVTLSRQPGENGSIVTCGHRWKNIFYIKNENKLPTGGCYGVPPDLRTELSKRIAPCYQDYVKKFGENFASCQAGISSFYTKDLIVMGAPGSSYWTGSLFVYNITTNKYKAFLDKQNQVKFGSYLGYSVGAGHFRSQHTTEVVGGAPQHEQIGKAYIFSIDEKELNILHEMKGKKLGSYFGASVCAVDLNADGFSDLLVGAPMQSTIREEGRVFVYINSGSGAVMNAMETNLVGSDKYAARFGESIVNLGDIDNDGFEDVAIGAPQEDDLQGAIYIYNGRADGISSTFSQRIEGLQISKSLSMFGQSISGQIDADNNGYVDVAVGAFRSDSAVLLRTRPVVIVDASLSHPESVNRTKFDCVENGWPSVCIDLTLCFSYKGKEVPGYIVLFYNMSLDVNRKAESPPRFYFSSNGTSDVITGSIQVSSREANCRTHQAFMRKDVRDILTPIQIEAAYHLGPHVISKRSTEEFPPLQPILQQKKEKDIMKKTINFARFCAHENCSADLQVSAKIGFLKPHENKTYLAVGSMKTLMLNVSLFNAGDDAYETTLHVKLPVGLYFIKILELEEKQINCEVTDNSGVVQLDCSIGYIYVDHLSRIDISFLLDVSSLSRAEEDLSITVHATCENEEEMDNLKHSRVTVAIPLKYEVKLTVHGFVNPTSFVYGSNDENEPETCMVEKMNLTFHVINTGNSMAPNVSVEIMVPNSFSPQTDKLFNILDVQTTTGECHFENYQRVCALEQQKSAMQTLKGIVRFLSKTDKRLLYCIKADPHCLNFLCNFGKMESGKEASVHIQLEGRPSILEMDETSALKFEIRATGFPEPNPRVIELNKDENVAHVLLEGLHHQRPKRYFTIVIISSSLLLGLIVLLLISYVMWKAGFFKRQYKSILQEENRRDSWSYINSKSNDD
Beta-adrenergic receptor kinase 1 (Homo sapiens), sequence (P25098 whole entry, looked up): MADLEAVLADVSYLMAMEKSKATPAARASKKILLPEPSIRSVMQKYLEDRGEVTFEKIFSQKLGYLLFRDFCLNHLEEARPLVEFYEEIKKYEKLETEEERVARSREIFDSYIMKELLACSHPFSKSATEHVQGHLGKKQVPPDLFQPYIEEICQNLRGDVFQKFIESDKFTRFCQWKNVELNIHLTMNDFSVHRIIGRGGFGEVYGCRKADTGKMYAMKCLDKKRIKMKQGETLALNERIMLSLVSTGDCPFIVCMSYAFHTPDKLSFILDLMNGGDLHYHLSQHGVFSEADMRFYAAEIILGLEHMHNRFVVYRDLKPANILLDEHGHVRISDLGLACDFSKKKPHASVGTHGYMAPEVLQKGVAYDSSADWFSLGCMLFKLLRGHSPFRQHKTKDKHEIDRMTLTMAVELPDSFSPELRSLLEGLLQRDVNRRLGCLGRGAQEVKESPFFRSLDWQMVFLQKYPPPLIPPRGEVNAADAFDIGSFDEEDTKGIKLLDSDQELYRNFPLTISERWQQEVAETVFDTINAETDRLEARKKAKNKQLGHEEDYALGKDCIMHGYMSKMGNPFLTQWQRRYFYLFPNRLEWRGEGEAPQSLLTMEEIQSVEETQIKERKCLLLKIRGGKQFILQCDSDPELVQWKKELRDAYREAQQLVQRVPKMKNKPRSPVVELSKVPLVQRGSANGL
AP-2 complex subunit beta (Homo sapiens), sequence (P63010 whole entry, looked up, the tested form may be a part, one chain of several): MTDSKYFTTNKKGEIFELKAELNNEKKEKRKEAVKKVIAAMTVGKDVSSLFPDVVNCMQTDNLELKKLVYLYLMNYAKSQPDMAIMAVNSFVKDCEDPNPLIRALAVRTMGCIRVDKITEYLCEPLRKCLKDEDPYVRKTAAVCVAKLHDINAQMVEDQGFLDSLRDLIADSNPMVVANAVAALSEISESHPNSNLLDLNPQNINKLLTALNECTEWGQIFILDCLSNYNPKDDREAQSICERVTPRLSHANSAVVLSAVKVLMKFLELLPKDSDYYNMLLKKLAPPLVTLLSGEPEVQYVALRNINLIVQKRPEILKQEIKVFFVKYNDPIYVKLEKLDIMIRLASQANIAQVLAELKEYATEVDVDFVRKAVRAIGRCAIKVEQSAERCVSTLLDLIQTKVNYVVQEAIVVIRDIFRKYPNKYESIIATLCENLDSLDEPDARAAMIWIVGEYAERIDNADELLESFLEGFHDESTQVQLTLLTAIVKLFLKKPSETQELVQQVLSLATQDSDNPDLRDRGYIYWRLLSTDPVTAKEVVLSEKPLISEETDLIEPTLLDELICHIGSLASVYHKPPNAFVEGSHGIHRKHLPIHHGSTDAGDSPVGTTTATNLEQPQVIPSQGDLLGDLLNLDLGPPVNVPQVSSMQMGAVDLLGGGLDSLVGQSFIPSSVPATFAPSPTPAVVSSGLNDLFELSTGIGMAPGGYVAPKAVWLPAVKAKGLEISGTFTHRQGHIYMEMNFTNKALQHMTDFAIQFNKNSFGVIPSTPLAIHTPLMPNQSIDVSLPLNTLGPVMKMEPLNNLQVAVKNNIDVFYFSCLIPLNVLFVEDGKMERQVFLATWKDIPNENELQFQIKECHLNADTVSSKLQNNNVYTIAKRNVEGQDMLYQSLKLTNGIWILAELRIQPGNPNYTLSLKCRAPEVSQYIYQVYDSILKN

Broadly, the inhibition is the drop in the measured response relative to a control, in per cent. On to `CC1(C)CC(O)(CNCc2ccc3c(c2)OCO3)CCO1` (stereo not drawn), for which the percent of DMSO control GFP in [1] is 103% (inactive). For the same molecule, the GFP response vs DMSO in test [2] was 102% (inactive); in test [4] it was 106% (inactive). Further, the percent response of DMSO control in test [3] is 101% (inactive). Moreover, the GFP response, % of DMSO in [5] is 105% (inactive). For the same molecule, the double positive events in test [6] came to 66.2%. Further, the vesicle binding response in test [6] was 192% (inactive). Besides, the inhibition was 15.9% (inactive) in test [7], 44.7% (inactive) in test [11] and 2% (inactive) in test [15]. Besides, in test [8], the superoxide response (% of plate) is 104% (inactive). Moreover, the aptamer binding inhibition in test [9] was 1% (inactive). In addition, the response in [10] is -24.4% (inactive); in [12] it was -2.49% (inactive). Also, the binding (% of control) in test [13] is 104% (inactive). In addition, the efflux inhibition (fraction of control) in test [14] was -0.04 (inactive). Moreover, the differentiation response in test [16] was 0.92% (inactive).
For the molecule `Cc1cc(O)c(C(C)C)cc1C1(c2cc(C(C)C)c(O)cc2C)OC(=O)c2ccccc21`, the percent of DMSO control GFP in [1] is 104% (inactive). Further, the GFP response vs DMSO in test [2] was 107% (inactive); in test [4] it was 120% (inactive). The percent response of DMSO control in test [3] is 104% (inactive). Besides, the GFP response, % of DMSO in test [5] was 108% (inactive). In [6], this molecule gave a double positive events of 61.7%. Besides, in test [6], the vesicle binding response was 219% (inactive). Moreover, the inhibition in test [7] is 43.2% (inactive); in [11], 62.6% (active); in test [15] it was 5% (inactive). For the same molecule, the superoxide response (% of plate) in test [8] is 88.7% (inactive). Besides, the aptamer binding inhibition in test [9] was -2% (inactive). The figures for the response in test [10] and in test [12] were 3.1% (inactive) and -4.85% (inactive), respectively. The binding (% of control) in [13] is 101% (inactive). In [14], the efflux inhibition (fraction of control) was -0.09 (inactive). In test [16], the differentiation response was 15.7% (inactive).
For the molecule `CO[C@H]1C=CO[C@@]2(C)Oc3c(C)c(O)c4c(O)c(c(C=NN5CCN(C)CC5)c(O)c4c3C2=O)NC(=O)C(C)=CC=C[C@H](C)[C@H](O)[C@@H](C)[C@@H](O)[C@@H](C)[C@H](OC(C)=O)[C@@H]1C`, in test [1], the percent of DMSO control GFP was 93.3% (inactive). In addition, the GFP response vs DMSO is 127% (inactive) in test [2] and 78.7% (inactive) in test [4]. For the same molecule, in test [3], the percent response of DMSO control is 93.9% (inactive). Also, the GFP response, % of DMSO in [5] is 98.2% (inactive). The molecule also had a double positive events in [6] of 64.9%. For the same molecule, in test [6], the vesicle binding response was 575% (inactive). Also, the results for the inhibition in [7], in test [11] and in test [15] were -46.9% (inactive), -2.48% (inactive) and 12% (inactive), respectively. The superoxide response (% of plate) in test [8] was 105% (inactive). Further, in test [9], the aptamer binding inhibition was 3% (inactive). In addition, the values for the response in [10] and in test [12] were 9.39% (inactive) and -1.49% (inactive), respectively. Also, the binding (% of control) in test [13] is 99.2% (inactive). Besides, in test [14], the efflux inhibition (fraction of control) was 0.01 (inactive). Besides, the differentiation response in [16] was 2.46% (inactive).
For `Fc1ccc(C(c2ccc(F)cc2)N2CCN(C/C=C/c3ccccc3)CC2)cc1`, the percent of DMSO control GFP in test [1] was 94.6% (inactive). The GFP response vs DMSO in test [2] is 131% (inactive); in test [4], 80.9% (inactive). The percent response of DMSO control in test [3] was 104% (inactive). In test [5], the GFP response, % of DMSO was 97% (inactive). Further, in [6], the double positive events turned out to be 56.3%. The vesicle binding response in test [6] was 215% (inactive). Further, the inhibition was -1.3% (inactive) in [7], 2.83% (inactive) in test [11] and 1% (inactive) in test [15]. Moreover, the superoxide response (% of plate) in test [8] is 108% (inactive). Besides, in [9], the aptamer binding inhibition was 4% (inactive). Also, the response was 6.79% (inactive) in [10] and -0.13% (inactive) in test [12]. For the same molecule, the binding (% of control) in test [13] was 110% (inactive). In test [14], the efflux inhibition (fraction of control) was -0.02 (inactive). The differentiation response in test [16] is 4.09% (inactive).
